# An excerpt weighted towards active compounds, which were near 4.7% of everything screened.
# tim10-1 inh – growth inhibitors of tim10-1 mutant yeast, primary screen, luminescence, uHTS; S. cerevisiae tim10-1 ts strain growth, BacTiter-Glo, 24 h; inhibition, % at 20 µM; 2.2% of 330,000 active;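 active = inhibition of at least 40%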;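 note: mutant grown at 25 °C; 0% = DMSO wells with yeast and 100% = wells holding no yeast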
# PfHsp90 set2 – growth inhibition of PfHsp90-expressing yeast, primary screen, antimalarial PfHsp90 inhibitor project, S. cerevisiae, BacTiter-Glo luminescence, single point, set 2; BacTiter-Glo ATP, 48 h; yeast lacking PDR1 and PDR3 efflux regulators; inhibition, % at 9.4 µM; 0.32% of 310,000 active;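 active = every replicate shows inhibition above about 80%, whatever the replicate mean, limit read from the data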;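 note: 0% = DMSO neutral controls and 100% = 20 µM radicicol positive controls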
# Calb FLC – C. albicans growth inhibition with fluconazole, primary screen, CaCi-2 strain, Alamar Blue fluorescence. AID 1979, 2009. C. albicans CaCi-2 (fluconazole-resistant clinical isolate) + fluconazole, 48 h. 0.57% of 300,000 active. growth inhibition, % (concentration not given with the values);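 active = growth inhibition above about 58% in most replicates, limit read from the data, passing the limit was not always enough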;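 note: all wells also contain fluconazole at 8 µg/ml as a sub-toxic cotreatment; 0% = median of DMSO wells and 100% = median of geldanamycin control wells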
# SKKanGAS inh – S. pyogenes SKKanGAS growth inhibitors in kanamycin, primary screen, streptokinase expression inhibitor project, SKKanGAS strain, BacTiter-Glo luminescence. 6 h. inhibition, % at 7.5 µM. AID 1662, 2009. 1.3% of 300,000 active;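 active = mean replicate score, as percent of positive control median, at least 50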;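 note: strain carries kanamycin resistance gene driven by streptokinase promoter and grows in 40 µg/ml kanamycin; loss of luminescence reflects streptokinase promoter inhibition or plain growth inhibition; 0% = median of DMSO wells and 100% = positive control at its reference dose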
# tim23-1 inh – growth inhibitors of tim23-1 mutant yeast, primary screen, luminescence, uHTS; S. cerevisiae tim23-1 growth, BacTiter-Glo luminescence, 24 h; 1.3% of 330,000 active; AID 463212, 2010; inhibition, % at 20 µM;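 active = growth inhibition of the mutant yeast at or above 50%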;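 note: temperature-sensitive mutant grown at 25 °C; plate controls were DMSO-treated mutant yeast for no effect and medium wells lacking yeast for full effect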
# TIM10 inh – growth inhibitors of isogenic TIM10 control yeast, primary screen, counter-screen for tim10-1 yeast inhibitor project, luminescence, uHTS | S. cerevisiae TIM10 strain growth, BacTiter-Glo luminescence, 24 h | inhibition, % at 10 µM | 1.4% of 330,000 active;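 active = inhibition of 40% or more at the single tested concentration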;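 note: wild-type TIM10 isogenic control strain grown at permissive 25 °C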
# tim23-1 confirm – tim23-1 mutant yeast growth inhibitors, confirmation, luminescence, single concentration. shares compounds with tim23-1 inh. S. cerevisiae tim23-1 growth, BacTiter-Glo luminescence, 24 h. inhibition, % at 20 µM. 83% of 4,400 active. AID 463218, 2010;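 active = inhibition above about 39% in either of two replicate wells at 20 µM, limit read from the data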;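 note: temperature-sensitive tim23-1 mutant grown at 25 °C; 0% = DMSO wells with yeast and 100% = medium wells without yeast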
# An asterisk follows results filed as active; x = no result given.
SMILES,tim10-1 inh,PfHsp90 set2,Calb FLC,SKKanGAS inh,tim23-1 inh,TIM10 inh,tim23-1 confirm
O=C(Nc1nc(-c2ccc(Cl)s2)cs1)c1ccco1,21,16,-39,13,62*,29,67*
O=[N+]([O-])c1cc([N+](=O)[O-])c(Oc2cc(Cl)ccc2Cl)cc1NC1CCCCCCC1,23,-34,-1,4,14,10,x
CC1=C(C(=O)O)N2C(=O)C(NC(=O)c3nn(C)cc3Cl)C2SC1 (stereo not drawn),-11,16,3,-3,-7,-9,x
Cc1cccc(OCCCSc2nc3ccccc3[nH]2)c1,0,52,36,-19,-17,3,x
O=C(Cc1ccc([N+](=O)[O-])cc1)N1CCCCCC1,1,10,-17,-2,10,-3,x
Cc1ccc(C2(c3ccc(C)cc3)CC2C(=O)Nc2ccc([N+](=O)[O-])cc2O)cc1 (stereo not drawn),-25,29,-13,105*,50*,27,18
c1ccc(-c2nc(NCc3cccs3)c3ccccc3n2)cc1,-4,43,-3,16,51*,28,46*
COc1ccc(S(=O)(=O)N2CCC(C(=O)NC3CCCC3)CC2)cc1C,1,10,-4,2,1,7,x
O=C(CCc1nc(-c2ccc(Cl)cc2)no1)NCc1ccccc1CN1CCOCC1,16,0,x,x,28,10,x
O=C(COC(=O)c1ccc2ncsc2c1)Nc1cc(Cl)ccc1F,30,-13,x,x,56*,10,41*
COc1cc2c3c(c1)C(C)CC(C)(C)N3C(=O)C2=O (stereo not drawn),32,9,-9,1,51*,-2,63*
CCOc1ccc(C(Nc2cccnc2)c2cc(Cl)c3cccnc3c2O)cc1 (stereo not drawn),39,106*,110*,x,56*,12,69*
Cc1sc2ncnc(-n3nnc4ccccc43)c2c1C,28,x,33,-5,-4,-17,x
O=C(CN(Cc1ccc(Cl)cc1)S(=O)(=O)c1ccccc1)NCC1CCCO1 (stereo not drawn),17,0,-6,14,27,13,x
Cc1cccc(-c2cc3nc4c(c(N5CCOCC5)n3n2)CCCC4)c1,11,20,8,32,58*,14,47*
C[C@@]12C(=O)Nc3cc(F)c(F)cc3C(=O)N1[C@H]1c3cc(Cl)ccc3OC[C@@H]1[C@@H]2c1ccccc1,22,-49,x,x,51*,23,44*
O=C(CN1CCN(C(=O)CN2C(=O)NC3(CCCC3)C2=O)CC1)Nc1cccc(F)c1,-9,-8,x,x,-2,6,x
O=C(CC1C=CCC1)Nc1ccccc1 (stereo not drawn),x,14,x,x,x,x,x
COc1cc(CCC(=O)OCC(=O)N2CCc3ccccc32)cc(OC)c1OC,26,0,-4,-7,32,12,x
O=c1cc(CSc2ccc(S(=O)(=O)N3CCCCC3)cn2)nc2sccn12,27,-24,x,5,66*,15,38
CCNc1nc(N)c(C(=O)C23CC4CC(CC(C4)C2)C3)s1,31,3,-1,12,61*,28,54*
CC(c1ccccc1)n1c(-c2ccc(Cl)cc2)n[nH]c1=S (stereo not drawn),2,-9,6,18,55*,25,27
Cc1cc(C)c2c(c1)OC(=O)CC2c1ccccc1C (stereo not drawn),26,-30,x,x,54*,-1,29
COc1ccc(CNC(=S)Nc2ccccc2)cc1Cl,14,2,-38,2,65*,29,35
Cc1cccc(N2C(=O)/C(=C\c3ccc(C(=O)O)cc3)c3ccccc3C2=O)c1,31,x,-1,-7,56*,22,22
SMILES,tim10-1 inh,PfHsp90 set2,Calb FLC,SKKanGAS inh,tim23-1 inh,TIM10 inh,tim23-1 confirm
CCOC(=O)c1cnc(-n2nc(C)cc2C)nc1NCCc1ccccc1,16,-36,3,25,51*,7,58*
CCC(C)(C)NC(=O)CN(Cc1ccco1)C(=O)CCC(=O)Nc1nccs1,7,-42,-5,-4,11,7,x
COc1ccc(C(=O)O/N=C(/c2ccccc2)c2ccncc2)cc1OC,14,13,9,4,29,35,x
CCOc1cccc(-c2c(C(=O)N/N=C/c3ccoc3)nnn2-c2nonc2N)c1,17,-4,-1,-3,10,-2,x
O=C(O)c1ccc(Oc2cc(Oc3ccc(C(=O)O)cc3)cc([N+](=O)[O-])c2)cc1,34,-43,9,8,9,4,x
O=[N+]([O-])c1ccc(N=Nc2c(O)[nH]c3ccc(F)cc23)cc1,35,-22,-18,14,50*,3,13
O=C(COC(=O)C12CC3CC(CC(Cl)(C3)C1)C2)Nc1ccccc1,0,1,x,x,54*,13,46*
C=CCn1c(N)cc(=O)nc1SC(C)C(=O)Nc1ccc(C(=O)OCC)cc1 (stereo not drawn),20,4,9,-4,9,6,x
O=C(OCC(=O)N1CCOCC1)c1cc(F)c(F)cc1Cl,7,-11,-9,5,4,-17,x
N#Cc1nc(-c2ccccc2F)oc1NCc1ccccc1,36,23,3,-1,47,4,x
O=C(N/N=C/c1cccc(Oc2ccccc2)c1)c1ccccc1F,33,x,26,-3,50*,1,46*
O=C(CN(Cc1ccccc1)C(=O)CCl)c1cccc(Br)c1,32,-23,x,x,57*,17,45*
COc1ccccc1N1CCN(C2CCCCC2NS(=O)(=O)c2ccccc2)CC1 (stereo not drawn),-3,-14,-30,1,16,14,x
O=C(C(=Cc1ccccc1)CN1CCCCC1)c1ccccc1,x,-21,x,x,x,x,x
Cc1ccc(-c2nnc(N3CCCCC3)c3ccccc23)cc1,38,12,12,-1,54*,36,53*
CC(C)(C)c1ccc(-c2nc(C=O)c3ccccn23)cc1,33,x,22,0,52*,38,50*
COc1ccccc1[C@H]1C(c2ccc(F)cc2)=NN(c2ccccc2)[C@@H]1CO,22,-3,x,x,55*,12,39
C[C@@H]1NS(=O)(=O)[C@H]2C[C@@H]3C=C[C@]2(O3)[C@H]1OC(=O)Nc1ccc(C(F)(F)F)cc1[N+](=O)[O-],17,-9,x,x,8,4,x
COc1cc(C(C)=O)ccc1OCC(=O)OCCCOC(=O)COc1ccc(C(C)=O)cc1OC,8,10,-8,4,4,7,x
O=C(CCCN1C(=O)/C(=C/c2ccccc2)SC1=S)Nc1cccc(O)c1,38,4,22,4,50*,33,50*
Cc1ccc(NC(=O)c2ccc(OCc3c(C)noc3C)cc2)cc1C,-26,22,x,x,59*,30,56*
